A selection: hits, their analogues and other compounds. The true share with any hit is near 1.7%.
HEK293 tox = qHTS of GLP-1 Receptor Inverse Agonists: Cytotox Screen; Potency, µM (top dose mostly 38.3 µM), for the others: at the highest dose activity change, negative = inhibition, hits mostly inhibitors; HEK293 cAMP-luciferase reporter cells, luminescence, 24 h; actives 0.13% (n = 410,000); AID 624418, 2012;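 note: loss of luciferase light is scored as toxicity; % is set by controls: 0 for no effect and ±100 for the full control effect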
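A 23 nL compound transfer followed 12 hours of cell culture at 37 deg C; exposure then lasted 24 hr. Luciferase assay detection reagent was dispensed and plates read for luminescence after a 12 min room-temperature wait.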
GLP-1R agonist = qHTS of GLP-1 Receptor Agonists | Glucagon-like peptide 1 receptor (Homo sapiens), P43220 | HEK293 GLP-1R CRE-luciferase, luminescence, 4-6 h; cells express a hypersensitive GLP-1R form | Potency, µM (highest dose often 45.6 µM), for inactives: at the top dose activation, hits mostly activators | actives 0.007% (n = 380,000) | AID 624172, 2012; note: % of control where 0% means no effect
PTHR1 agonist = qHTS for PTHR1 Agonists: Primary Screen | Parathyroid hormone/parathyroid hormone-related peptide receptor (Homo sapiens), Q03431 | HEK293 GP2 PTHR1 cells, GloSensor cAMP luminescence, 1 h | Potency, µM (series often up to 115 µM), without a hit: at the top dose activation, most hits filed as activators | actives 0.075% (n = 410,000) | AID 743266, 2014; note: nearly all actives have a fitted effect of over 55% in size
Target sequence (Q03431 whole entry, looked up): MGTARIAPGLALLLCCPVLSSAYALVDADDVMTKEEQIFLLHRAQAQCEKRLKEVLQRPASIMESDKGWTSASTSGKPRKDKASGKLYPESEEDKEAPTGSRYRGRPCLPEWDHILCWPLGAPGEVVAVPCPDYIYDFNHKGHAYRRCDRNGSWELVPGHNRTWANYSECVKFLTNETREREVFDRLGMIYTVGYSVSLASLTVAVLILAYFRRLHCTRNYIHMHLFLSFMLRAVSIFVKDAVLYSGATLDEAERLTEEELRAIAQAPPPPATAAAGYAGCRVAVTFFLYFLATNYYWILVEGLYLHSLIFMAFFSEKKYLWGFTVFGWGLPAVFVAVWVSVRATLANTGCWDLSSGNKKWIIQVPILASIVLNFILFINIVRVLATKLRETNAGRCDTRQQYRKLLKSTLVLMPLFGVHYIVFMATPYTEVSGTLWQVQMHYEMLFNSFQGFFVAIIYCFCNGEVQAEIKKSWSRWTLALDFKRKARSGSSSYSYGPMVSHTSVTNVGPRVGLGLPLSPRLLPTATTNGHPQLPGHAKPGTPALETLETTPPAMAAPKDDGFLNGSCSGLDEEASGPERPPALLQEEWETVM
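HEK-293-derived GP2 cells expressing PTHR1 and a GloSensor cAMP reporter, 3,000/well, plated overnight, given luciferin plus IBMX (each 0.5 mM as added) for 1 h at 37 °C, then compound for 1 h at 37 °C. Luminescence was read after 15 min at room temperature.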
GLP1R inv ag = qHTS of GLP-1 Receptor Inverse Agonists (Inhibition Mode) | Potency, µM (series often up to 38.3 µM), inactives show at the highest dose activity change, negative = inhibition, hits mostly inhibitors | actives 1.6% (n = 410,000) | Glucagon-like peptide 1 receptor (Homo sapiens), P43220 | HEK293 GLP-1R CRE-luciferase, luminescence, 24 h; GLP-1R form is constitutively active; note: % is set by controls: 0 for no effect and ±100 for the full control effect; nearly all actives have a fitted effect of over 55% in size
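Cells are plated, allowed 12 hours at 37 deg C, then treated with compounds for 24 hr before luciferase detection reagent is added and luminescence is read after 12 min at room temperature. The HEK293 line carries constitutively active GLP-1R with a cAMP-responsive reporter.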
* = called active by the depositor; [ ] = remark or other dose. Calls come from the whole dose curve; as a rule, active = well fitted curve in the direction sought with a large enough effect; inconclusive = small, poorly fitted or top-dose-only effect, or another doubt; inactive = no such curve, though single readings can be large; an effect the other way counts as inactive or inconclusive. Potency is the fitted concentration of half-maximal effect.

`Cc1cc(C)cc(CC(=O)N2CCC2(C)C(=O)NS(=O)(=O)c2ccc(C(C)(C)C)cc2)c1` (configuration not stated) gave HEK293 tox 2.5%, GLP-1R agonist -7.1%, PTHR1 agonist -3.3% and GLP1R inv ag -13.1%.
For Cc1cccc(NC(=O)CSc2nc(=O)n(Cc3ccccn3)c3c2CCC3)c1C the results were HEK293 tox -5.3%, PTHR1 agonist inactive and GLP1R inv ag 5.1%.
Screening COCCNc1nc(NCC2CCCCC2)c2sc(-c3ccccc3)cc2n1 returned HEK293 tox inconclusive, GLP-1R agonist -2.2%, PTHR1 agonist -20.7% and GLP1R inv ag inconclusive.
For CN(C)CCCNC(=O)/C=C/c1ccc2c(c1)OCO2 the results were HEK293 tox 1.5%[1.53 µM], GLP-1R agonist -6.2%, PTHR1 agonist inactive and GLP1R inv ag 2.1%.
`CN(C)CC/C=C1/c2cc(F)ccc2Sc2ccc(Cl)cc21` gave HEK293 tox inconclusive, GLP-1R agonist 5.8%, PTHR1 agonist -3.2% and GLP1R inv ag 10µM*.
Screening CCOc1ccc(N(CC(=O)Nc2ccc(C)c(C)c2)S(=O)(=O)c2c(C)noc2C)cc1 returned HEK293 tox 13.8%, GLP-1R agonist 7.3%, PTHR1 agonist inactive and GLP1R inv ag 10µM*.
O=C1Nc2cc(C(=O)NCCCN3CCCC3)ccc2S/C1=C\c1ccccc1 was read as HEK293 tox -5.0%, GLP-1R agonist 19.4%, PTHR1 agonist inactive and GLP1R inv ag 10µM*.
`O=[N+]([O-])c1ccc(Sc2cccc3cccnc23)cc1` gave HEK293 tox 0.8%, GLP-1R agonist 6.6%, PTHR1 agonist -34.6% and GLP1R inv ag 102.9%.
Cc1ccc(Sc2c(C=O)c3ccccc3n2C)cc1 was read as HEK293 tox inconclusive, GLP-1R agonist -22.4%, PTHR1 agonist inactive and GLP1R inv ag 5.62µM*.
COc1ccc(S(=O)(=O)Nc2cc3c4c(oc3c3ccccc23)CC(C)(C)CC4=O)cc1 was read as HEK293 tox inconclusive, GLP-1R agonist 0.9%, PTHR1 agonist -11.3%[57.5 µM] and GLP1R inv ag -25.9%.
O=c1[nH][nH]c2c1[C@H](c1ccc(Cl)cc1)O[C@H](C1CCCC1)C2 was read as HEK293 tox -11.6%, GLP-1R agonist -4.5%, PTHR1 agonist -15.4% and GLP1R inv ag inconclusive.
`CCOC(=O)C1CN(S(=O)(=O)c2ccc(C)cc2)C1` gave HEK293 tox -2.2%, GLP-1R agonist -4.9%, PTHR1 agonist inactive and GLP1R inv ag 11.3%.
CCCCN(CC)CCNC(=O)C1CCN(c2nnc(C)c3c(C)n(-c4ccc(C)cc4)nc23)CC1 was read as HEK293 tox inconclusive, PTHR1 agonist -18.8% and GLP1R inv ag 10µM*.
For COc1cc(CN2CCC(C(=O)NC(c3ccc(F)cc3)c3ccc4ccccc4n3)CC2)cc(OC)c1 (configuration not stated) the results were HEK293 tox -10.6%, GLP-1R agonist -0.5%, PTHR1 agonist inactive and GLP1R inv ag 2.82µM*.
For CN1CCN(CCCNC(=O)c2ccc3c(c2)N(Cc2ccc(F)cc2)CCS3)CC1 the results were HEK293 tox -26.6%, GLP-1R agonist 14.1%, PTHR1 agonist inactive and GLP1R inv ag 5.62µM*.
O=C1c2ccccc2C2=Nc3ccccc3SC(c3ccc(Cl)cc3)C12 (configuration not stated) was read as HEK293 tox inconclusive, GLP-1R agonist 1.0%, PTHR1 agonist -5.9% and GLP1R inv ag 12.6µM*.
COc1cc(-c2noc(C3CCCN(C(=O)c4c(F)cccc4F)C3)n2)cc(OC)c1OC (configuration not stated) was read as HEK293 tox -15.2%, GLP-1R agonist 16.7%, PTHR1 agonist -34.6% and GLP1R inv ag 2.2%.
`CCN(CC)CC1C(=O)N(c2ccc(OC)cc2)C1c1ccccc1` (configuration not stated) gave HEK293 tox 1.0%, GLP-1R agonist 13.2%, PTHR1 agonist inactive and GLP1R inv ag 10µM*.
For Cc1cc(NC(=O)c2sc(Nc3cccc(C(F)(F)F)c3)nc2N)no1 the results were HEK293 tox 7.9%, GLP-1R agonist 0.0%, PTHR1 agonist -16.3%[57.5 µM] and GLP1R inv ag 5.01µM*.
For Cc1ccc(S(=O)(=O)N(Cc2ccccc2)Cc2ccco2)cc1 the results were HEK293 tox 15.1%, GLP-1R agonist -7.8%, PTHR1 agonist inactive and GLP1R inv ag 11.2µM*.
`Cc1ccc(S(=O)(=O)N2CCN(C(=O)CSc3ncc(C(F)(F)F)cc3Cl)CC2)cc1` gave HEK293 tox 3.9%, GLP-1R agonist -16.4%, PTHR1 agonist -17.7%[57.5 µM] and GLP1R inv ag 10µM*.
`Cc1sc(-n2cccc2)c(C(C)NC(=O)Nc2cccc(C(F)(F)F)c2)c1C` (configuration not stated) gave HEK293 tox -6.7%, PTHR1 agonist -46.2% and GLP1R inv ag 8.91µM*.
COC(=O)c1ccccc1NC(=O)c1sc2nc(C)cc(C)c2c1NC(=O)c1ccccc1Cl was read as HEK293 tox 2.0%, GLP-1R agonist 3.3%, PTHR1 agonist -27.2% and GLP1R inv ag 18.4%.
`O=C1NN(c2ccccc2)C(=O)C1=Cc1ccccc1` gave HEK293 tox inconclusive, GLP-1R agonist -1.2%, PTHR1 agonist -14.1% and GLP1R inv ag 3.98µM*.
For CCc1ccc(-n2nc(C)c3c(C(=O)Nc4ccc(Cl)cc4)cc(C)nc32)cc1 the results were HEK293 tox 4.1%, PTHR1 agonist -23.0% and GLP1R inv ag -13.4%.
For COc1ccc(-c2cn3ccccc3n2)cc1 the results were HEK293 tox 1.2%, GLP-1R agonist -5.7%, PTHR1 agonist -87.3% and GLP1R inv ag inconclusive.
For COc1ccc(OC)c(-c2cc(C3CCN(c4ncccc4[N+](=O)[O-])CC3)[nH]n2)c1 the results were HEK293 tox -51.2%, GLP-1R agonist 13.0%, PTHR1 agonist -13.2%[57.5 µM] and GLP1R inv ag inconclusive.
`Cc1cccc(C)c1OCC(=O)Nc1oc(-c2ccccc2)c(-c2ccccc2)c1C#N` gave HEK293 tox inconclusive, GLP-1R agonist -16.8%, PTHR1 agonist -34.5% and GLP1R inv ag 10µM*.
`COc1ccc(N2C(=O)CS/C2=N\C(=S)Nc2ccccc2)cc1` gave HEK293 tox inconclusive, GLP-1R agonist 8.9%, PTHR1 agonist inactive and GLP1R inv ag 12.6µM*.
Screening CC(CCc1ccccc1)NC(=O)CNc1cccc([N+](=O)[O-])c1 (configuration not stated) returned HEK293 tox -10.3%, GLP-1R agonist 9.5%, PTHR1 agonist -11.8% and GLP1R inv ag 10µM*.
`O=C(CSc1nnc(Cc2cccs2)n1Cc1ccco1)Nc1ccc(Br)cc1` gave HEK293 tox 11.0%, GLP-1R agonist 0.6%, PTHR1 agonist inactive and GLP1R inv ag 3.55µM*.
